{
  "source": "paper PMC7819943",
  "about": "“Rice protein-binding microarrays: a tool to detect cis-acting elements near promoter regions in rice”",
  "note": "Whole data set: some 68,000 sequences, median “fluorescence intensity (a.u.)” near 9,100, cut for the highest 2% near 16,000. The sample holds the highest values, similar sequences and a random draw of the others, so the mix is not that of the screen.",
  "data": [
    {"biological_target": "OsWRKY34 (Oryza sativa, UniProt Q0JBA9 1-250)", "sequence (Q0JBA9 entry or part of it)": "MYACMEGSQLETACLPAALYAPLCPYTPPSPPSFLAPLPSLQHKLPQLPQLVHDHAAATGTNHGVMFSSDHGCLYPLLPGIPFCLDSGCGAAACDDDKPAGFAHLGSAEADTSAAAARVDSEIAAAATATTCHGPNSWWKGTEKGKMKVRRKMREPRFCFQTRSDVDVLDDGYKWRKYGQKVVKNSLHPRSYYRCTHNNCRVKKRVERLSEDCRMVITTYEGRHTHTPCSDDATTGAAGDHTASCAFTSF", "test": "protein-binding microarray (RPBM); PBS, 2% BSA, 51.3 ng/ul salmon testes DNA, 50 uM zinc acetate, 200 nM TF, 25 C, 1 h; high values mean tight binding", "conditions": "protein: recombinant; tags: N-terminal polyhistidine and DsRed monomer fusion (pET32a); label: CyDye5-dUTP incorporated in the synthesized complementary strand; 3' TTTTT single-stranded linker to array surface; dsDNA, one strand shown", "summary_of_the_method": "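The binding signal is fluorescence intensity per array feature (arbitrary units). Readings came from an Axon 4000B scanner after a washed, 2% BSA-blocked, double-stranded custom Agilent array had been incubated for 1 h at 25 °C with 200 nM protein and 50 µM zinc acetate. The protein was a Ni–NTA-purified transcription factor fused N-terminally to polyhistidine and DsRed, expressed in E. coli BL21-CodonPlus.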", "values": [
      {"sequence": "CGGCGGAGGAGGAGGAGGAGGGGTGGGGAAGAAGAGGGGACGGAGTCACCTAGTGCAG", "binding signal": "22800 fluorescence intensity (a.u.)"},
      {"sequence": "TCTTCGCAACTCCAAACTTCCCGAGCATCTTATCTTTGCACGGAGTCACCTAGTGCAG", "binding signal": "8990 fluorescence intensity (a.u.)"},
      {"sequence": "GCTGGAGGGGCTGGGGTATGTTCTTTTTGTATATGACGTTCGGAGTCACCTAGTGCAG", "binding signal": "20300 fluorescence intensity (a.u.)"},
      {"sequence": "CCGCCATGTGGGCCCCACCTCGCCGCCTCCGCTCCACTCTCGGAGTCACCTAGTGCAG", "binding signal": "13600 fluorescence intensity (a.u.)"},
      {"sequence": "TGCTTGTTCCGGTTCCTTCCCAACCCTTTTGCAAGAACACCGGAGTCACCTAGTGCAG", "binding signal": "9120 fluorescence intensity (a.u.)"},
      {"sequence": "GGCGGCGGTGATTCGGGGATGCGGCGCGGCGGGGAGGAGGCGGAGTCACCTAGTGCAG", "binding signal": "10100 fluorescence intensity (a.u.)"},
      {"sequence": "GGCTTCCCGTTGCGCGCGCGTCCCATCCTCGCCGGCGCTTCGGAGTCACCTAGTGCAG", "binding signal": "8470 fluorescence intensity (a.u.)"},
      {"sequence": "TTATTGTTTTTATTGTCTTTTTTTCTTTATATTTCCAAAACGGAGTCACCTAGTGCAG", "binding signal": "11400 fluorescence intensity (a.u.)"},
      {"sequence": "GGATTGCCGGTTTTTGGTGTCCTTTTCGCATCAGCTTTAGCGGAGTCACCTAGTGCAG", "binding signal": "9120 fluorescence intensity (a.u.)"},
      {"sequence": "TGCTTTTGTATTTTTTTTGCTGTGTATATATCATAAACTTCGGAGTCACCTAGTGCAG", "binding signal": "8550 fluorescence intensity (a.u.)"},
      {"sequence": "CACGCACCCTCTTTCCCGTGCTTCGTGTGCCCTTCGATCGCGGAGTCACCTAGTGCAG", "binding signal": "9430 fluorescence intensity (a.u.)"},
      {"sequence": "AAGGTTGGCATGACAATTCTCACTACTTGGACTAACAGTTCGGAGTCACCTAGTGCAG", "binding signal": "8310 fluorescence intensity (a.u.)"},
      {"sequence": "ACCGTTGACTTTTTAGCACATGATTGATCGTTCGTTTTATCGGAGTCACCTAGTGCAG", "binding signal": "33800 fluorescence intensity (a.u.)"},
      {"sequence": "CCGGGTGGAGGGCGGGGAAGCGGCGGCGGAACTCCGGGCTCGGAGTCACCTAGTGCAG", "binding signal": "8490 fluorescence intensity (a.u.)"},
      {"sequence": "CACACAGCATCGTTTGGATTAATCACCGAACCGATCGACCCGGAGTCACCTAGTGCAG", "binding signal": "8400 fluorescence intensity (a.u.)"},
      {"sequence": "ATCCTCCGCCGCCGCCTCACCTCCTCCGCCACCGCGCTCGCGGAGTCACCTAGTGCAG", "binding signal": "8270 fluorescence intensity (a.u.)"},
      {"sequence": "TCGTTCGTTGGTTTGTTTTTTTTTTCTTTTCTCGCGTACACGGAGTCACCTAGTGCAG", "binding signal": "11600 fluorescence intensity (a.u.)"},
      {"sequence": "TGTATGATGCTGTTGACTTTTTATCCAACGTTTGACCATCCGGAGTCACCTAGTGCAG", "binding signal": "21200 fluorescence intensity (a.u.)"},
      {"sequence": "ATCGGAGACTGACTGAGTGAAGGTTGGTTGGTTCACACTTCGGAGTCACCTAGTGCAG", "binding signal": "8750 fluorescence intensity (a.u.)"},
      {"sequence": "TGAACGCTTCCCTGTGTTTGTGGTTACTGCCTTACTGGTTCGGAGTCACCTAGTGCAG", "binding signal": "9210 fluorescence intensity (a.u.)"},
      {"sequence": "TTTGTGTTGTCTAGACATTTTTTTCTATTTTTCACCTATTCGGAGTCACCTAGTGCAG", "binding signal": "9190 fluorescence intensity (a.u.)"},
      {"sequence": "CTTATTTGTAGCTTCCTTTTTTTTTCCTTTTTCTTTTATTCGGAGTCACCTAGTGCAG", "binding signal": "10400 fluorescence intensity (a.u.)"},
      {"sequence": "ATTTGTGATGTGGATTTGGGGTGTTACTTTGATTTGGGGACGGAGTCACCTAGTGCAG", "binding signal": "12900 fluorescence intensity (a.u.)"},
      {"sequence": "CCGGGTCACACATCCCCTCATACTCGGGCCTTGTTTAGTTCGGAGTCACCTAGTGCAG", "binding signal": "8740 fluorescence intensity (a.u.)"},
      {"sequence": "CTATATTCGAGGGAGTCCTTGTGGACTTTTTCCTTCTTTCCGGAGTCACCTAGTGCAG", "binding signal": "9390 fluorescence intensity (a.u.)"},
      {"sequence": "ATATATATATATATATATATATATATATATAGTGGAATGACGGAGTCACCTAGTGCAG", "binding signal": "12300 fluorescence intensity (a.u.)"},
      {"sequence": "GGCTCGCGGAGGGCGGGGCTGGGATGGTGGCGGATGGGAGCGGAGTCACCTAGTGCAG", "binding signal": "10800 fluorescence intensity (a.u.)"},
      {"sequence": "TTGATCCTGCTTTTAGTTATAGTTTTTGTTAGGGTGTATTCGGAGTCACCTAGTGCAG", "binding signal": "10100 fluorescence intensity (a.u.)"},
      {"sequence": "CAAACAAAATGGGTTTCTTCTTACGGTTGTGGGCTTTTTCCGGAGTCACCTAGTGCAG", "binding signal": "17400 fluorescence intensity (a.u.)"},
      {"sequence": "GCCGTTTCTTCTTTCTTTTTTTTTTCCGTGTGTGTCGTTTCGGAGTCACCTAGTGCAG", "binding signal": "16600 fluorescence intensity (a.u.)"},
      {"sequence": "CTTTCTGATCACCAACTCCGCTCCTTTTAATCGCAACTACCGGAGTCACCTAGTGCAG", "binding signal": "9660 fluorescence intensity (a.u.)"},
      {"sequence": "TCTTCGGCCTCTCCGCCTCCGCCATTGACAGCGTTGACCACGGAGTCACCTAGTGCAG", "binding signal": "18300 fluorescence intensity (a.u.)"},
      {"sequence": "GAATTGATCTCATGCATGCCAACCCTTCTAGCAATCTATCCGGAGTCACCTAGTGCAG", "binding signal": "9310 fluorescence intensity (a.u.)"},
      {"sequence": "ATATTTTCCGCCTACCCTGTACGCACGTTTATATACACAACGGAGTCACCTAGTGCAG", "binding signal": "9400 fluorescence intensity (a.u.)"},
      {"sequence": "GTTTTGAAAGGTATTGTTGGGTAGTAATAGGCTTCATCTTCGGAGTCACCTAGTGCAG", "binding signal": "10200 fluorescence intensity (a.u.)"},
      {"sequence": "CACCGTTGATTTTTTTAAATATGTTTGACCGTTCGTTTTACGGAGTCACCTAGTGCAG", "binding signal": "12000 fluorescence intensity (a.u.)"},
      {"sequence": "CTCTTGCTGTTTCCTTTGCTCTGTTTCCTCTGCCTGCGCCCGGAGTCACCTAGTGCAG", "binding signal": "8760 fluorescence intensity (a.u.)"},
      {"sequence": "GATCCGCGGCGCGGGTGGGGTTGTGGGGCGGGCGGAGATGCGGAGTCACCTAGTGCAG", "binding signal": "19200 fluorescence intensity (a.u.)"},
      {"sequence": "TTCTCACATGTTTGACCATTCGTCTTATTAAAAATTTTATCGGAGTCACCTAGTGCAG", "binding signal": "11100 fluorescence intensity (a.u.)"},
      {"sequence": "CCGCGCATTTTTTTGGTTCGAAATTCCTTTGCTAAGCAAACGGAGTCACCTAGTGCAG", "binding signal": "8380 fluorescence intensity (a.u.)"},
      {"sequence": "TACTCAATGTCTAATGGGGTGTTTGGATGGGACTAATTTTCGGAGTCACCTAGTGCAG", "binding signal": "13000 fluorescence intensity (a.u.)"},
      {"sequence": "ACTGCTTTGTTCTATTTGATTATTTTTTTACTCATCAGATCGGAGTCACCTAGTGCAG", "binding signal": "15900 fluorescence intensity (a.u.)"},
      {"sequence": "GCAACCTCAGGATGCTCCACGAGCTTTCTCTTAGCTACAACGGAGTCACCTAGTGCAG", "binding signal": "17000 fluorescence intensity (a.u.)"},
      {"sequence": "CTCTTAGCAATGCTGACTGGTCCGATCAAAGTCAACGGTTCGGAGTCACCTAGTGCAG", "binding signal": "8730 fluorescence intensity (a.u.)"},
      {"sequence": "CTTATTTAGTTGGGGAAAATTTTTGGGTTTGTTTGTCACACGGAGTCACCTAGTGCAG", "binding signal": "11600 fluorescence intensity (a.u.)"},
      {"sequence": "GCCATCTCGCCTAAATAAAACCGCGCTACCCATCGACCGACGGAGTCACCTAGTGCAG", "binding signal": "9280 fluorescence intensity (a.u.)"},
      {"sequence": "GTCCCATCACCTTATTTCTCATTTTGATTTACTTTTATCTCGGAGTCACCTAGTGCAG", "binding signal": "9330 fluorescence intensity (a.u.)"},
      {"sequence": "GGGAGGGAGCCAGAGCGGCGGGCGTGGGGTTGGAGGAGGGCGGAGTCACCTAGTGCAG", "binding signal": "9900 fluorescence intensity (a.u.)"},
      {"sequence": "TCCATGGATATTTTGTCTCTTCTGCTTGATCACTAGGCCCCGGAGTCACCTAGTGCAG", "binding signal": "10100 fluorescence intensity (a.u.)"},
      {"sequence": "TTGACGCCGTTGACTTTTTAGTACATGTTTGACCATTCGTCGGAGTCACCTAGTGCAG", "binding signal": "49900 fluorescence intensity (a.u.)"},
      {"sequence": "CTACTTGTGCTGTGTCTTTGTTTTTCTTTCACATTTCTAGCGGAGTCACCTAGTGCAG", "binding signal": "14300 fluorescence intensity (a.u.)"},
      {"sequence": "TGTCACAGTGTTTTGTTTGTGTTTTTGACCTTGCTTTCCTCGGAGTCACCTAGTGCAG", "binding signal": "16800 fluorescence intensity (a.u.)"},
      {"sequence": "TTCTATTTTACCTCTCGTCTCTCTCCTCGCGGTCGCTTCTCGGAGTCACCTAGTGCAG", "binding signal": "12800 fluorescence intensity (a.u.)"},
      {"sequence": "CATATCCGTTTTTGCTCGGGTGGGCTGGGTTAGGGACTCACGGAGTCACCTAGTGCAG", "binding signal": "19000 fluorescence intensity (a.u.)"},
      {"sequence": "CTGTAGAGAAATACTACACTACTGTACACTACATTCCTGCCGGAGTCACCTAGTGCAG", "binding signal": "8350 fluorescence intensity (a.u.)"},
      {"sequence": "AAGTTTTTGGGTAGTGCTTTTGCGCGCTTTCTCTTGGCTGCGGAGTCACCTAGTGCAG", "binding signal": "8150 fluorescence intensity (a.u.)"},
      {"sequence": "AGGGTTTGTTTGTTTATTTGTTTGTTTGATCGGTGTGGGGCGGAGTCACCTAGTGCAG", "binding signal": "13300 fluorescence intensity (a.u.)"},
      {"sequence": "CCCGACCAAACACTACGAACTCTTCTACCTTCTTTGTTTCCGGAGTCACCTAGTGCAG", "binding signal": "12600 fluorescence intensity (a.u.)"},
      {"sequence": "CGGTGTCGGATTTTTGGTTGGTTGACGGGGTTTGTGAGGTCGGAGTCACCTAGTGCAG", "binding signal": "17500 fluorescence intensity (a.u.)"},
      {"sequence": "CTCAACTCGGGATGACATTTGGGGTGTTTTTTTTTTGCAACGGAGTCACCTAGTGCAG", "binding signal": "9820 fluorescence intensity (a.u.)"},
      {"sequence": "TTTGTTTCTTGTTCTAGAGGGTTTCCTAAGGTGTTTAGGACGGAGTCACCTAGTGCAG", "binding signal": "9940 fluorescence intensity (a.u.)"},
      {"sequence": "CAAGTCACGTATAAAATATTAATCATGTTTTATCATCTAACGGAGTCACCTAGTGCAG", "binding signal": "8050 fluorescence intensity (a.u.)"},
      {"sequence": "CCTTTTCAAGTATTATTGCTGTTTGATTCATCTCTCTTTGCGGAGTCACCTAGTGCAG", "binding signal": "9510 fluorescence intensity (a.u.)"}
    ]}
  ]
}
